Data published in PubChem BioAssay (Tox21).
Several values for one entry are separate records, joined by “and”; a condition that tells them apart may be missing. Equal entries are not always repeated. Records with an inconclusive call do not appear. More than one record can exist for a structure, and the calls need not agree. Activity calls are given as the source filed them. Unless noted, calls follow the shape of the dose curve; as a rule, active = well fitted curve in the direction sought with a large enough effect in the repeat runs; inconclusive = weak or mixed curves; inactive = no such curve, though single readings can be large; an effect the other way counts as inactive or inconclusive.

Tests used:
[1] = qHTS assay to identify small molecule antagonists of the sonic hedgehog signaling (Shh) pathway (AID 1259369; calls by dose curve; also: nearly all actives have a fitted effect of over 45% in size; also: potency is read from the fitted curve at half-maximal effect)
Outline: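 NIH/3T3-derived 3T3Gli1-Luc cells with stably integrated Gli1-Luc reporter were preincubated 4hr at 37 C, then given compounds in DMSO plus Shh conditioned medium and incubated 24hr. Firefly luciferase luminescence read after 30min reagent at room temperature.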

[2] = qHTS assay to identify small molecule agonists of the androgen receptor (AR) signaling pathway in the presence of an antagonist - cell viability counter screen (AID 1259379); also: nearly all actives have a fitted effect of over 25% in size; also: potency is read from the fitted curve at half-maximal effect
Outline: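 MDA-kb2 human breast carcinoma cells (stable MMTV-luciferase, AR/GR responsive) were seeded 3,000 cells/well, pre-incubated 5 hr at 37C without CO2, then given 3.0uM nilutamide and compounds at 15 concentrations for 16 hr. Viability was read by CellTiter-Fluor fluorescence.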

[3] = qHTS assay to identify small molecule agonists of the estrogen receptor beta (ER-beta) signaling pathway - cell viability counter screen (AID 1259380); also: nearly all actives have a fitted effect of over 30% in size; also: potency is read from the fitted curve at half-maximal effect
Outline: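 ER-beta-UAS-bla HEK293T cells in medium with 2% charcoal-stripped FBS were preincubated 6 hr at 37C, dosed with compound in DMSO for 16 hr, then after the bla read, CellTiter-Glo was added for 30 min at room temperature; luminescence recorded.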

[4] = qHTS assay to identify small molecule antagonists of the estrogen receptor beta (ER-beta) signaling pathway - cell viability counter screen (AID 1259382); also: nearly all actives have a fitted effect of over 55% in size; also: potency is read from the fitted curve at half-maximal effect
Outline: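 ER-beta-UAS-bla HEK293T cells (2,000/well, 2% charcoal-stripped FBS) were pre-incubated 6 hr at 37C, then given compound plus 1nM final 17-beta-estradiol for 16 hr. Viability was read in the same wells by CellTiter-Glo luminescence after 30 min at room temperature.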

[5] = qHTS assay to identify small molecule agonists or antagonists of the thyroid stimulating hormone receptor (TSHR) signaling pathway - wild type cell line counter screen (AID 1259384; calls by dose curve)
Outline: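 Wild-type Hek293 cells, 800/well, 18 h at 37C, then compound with Ro20-1724 for 30 min RT. cAMP by HTRF (cAMP-d2/anti-cAMP cryptate), 1 h RT, fluorescence read. 15 concentrations, triplicates.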

[6] = target: Thyrotropin receptor (Homo sapiens) (UniProt P16473); assay: qHTS assay to identify small molecule antagonists of the thyroid stimulating hormone receptor (TSHR) signaling pathway (AID 1259385; calls by dose curve; also: nearly all actives have a fitted effect of over 20% in size)
Outline: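 TSHR-HEK293 cells (800/well) plated 18 h, then compounds with Ro20-1724 and TSH at 1.5 ng/mL final, 30 min at room temperature. cAMP quantified by HTRF (cAMP-d2/anti-cAMP-cryptate, 1 h); 15 concentrations in triplicate.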

[7] = qHTS assay to identify small molecule agonists of the estrogen receptor alpha (ER-alpha) signaling pathway in the presence of an antagonist - cell viability counter screen (AID 1259386);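 also: cells exposed to compounds for 22 h at 37 °C before the viability read; nearly all actives have a fitted effect of over 30% in size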; also: potency is read from the fitted curve at half-maximal effect
Outline: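 VM7Luc4E2 cells (endogenous full-length ER-alpha, 4×ERE-luciferase) were held 5 days in phenol red-free medium with 10% charcoal-stripped FBS, plated, then given 10.0nM ICI-182,780 and compounds at 15 concentrations for 22hr at 37C; viability read by CellTiter-Fluor fluorescence.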

[8] = qHTS assay to identify small molecule agonists of the progesterone receptor (PR) signaling pathway - cell viability counter screen (AID 1346799; calls by dose curve; also: nearly all actives have a fitted effect of over 45% in size; also: potency is read from the fitted curve at half-maximal effect)
Outline: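 Counter screen for cytotoxicity: compound-treated PR-UAS-bla HEK293T cells (16 hr, 37C, 5% CO2) were assayed with CellTiter-Glo, luminescence measured after 30 min at room temperature.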

[9] = qHTS assay to identify small molecule antagonists of the TGF-beta/Smad signaling pathway - cell viability counter screen (AID 1346824); also: nearly all actives have a fitted effect of over 50% in size
Outline: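 SBE-bla HEK 293T cells, incubated overnight, then compound plus 0.25 ng/mL TGF-beta1 (stock added) for 5 hr at 37 C. Viability was read in the same wells by CellTiter-Glo luminescence after 30 min at room temperature.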

[10] = qHTS assay to identify small molecule agonists of the TGF-beta/Smad signaling pathway - cell viability counter screen (AID 1346829); also: top concentration of the series differs between compounds; nearly all actives have a fitted effect of over 45% in size
Outline: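 SBE-bla HEK 293T cells plated overnight, compound exposure 5 hr at 37 C. Viability read in the same wells by CellTiter-Glo luminescence after 30 min at room temperature, following the beta-lactamase read.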

[11] = target: Thyrotropin-releasing hormone receptor (Homo sapiens) (UniProt P34981); assay: qHTS assay to identify small molecule antagonists of the thyrotropin-releasing hormone receptor (TRHR) signaling pathway (AID 1346877; active = well fitted inhibition curve with a large enough effect in the repeat runs, not every such curve was filed as active; also: series mostly up to about 51 µM)
Outline: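 TRHR-expressing HEK293 cells were seeded, cultured 18 h at 37 °C, then loaded with calcium dye for 2 h. Compounds were pre-incubated 5 min at room temperature before 1 nM TRH (final) was added, and kinetic fluorescence was recorded for 3 min.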

[12] = target: Thyrotropin-releasing hormone receptor (Homo sapiens) (UniProt P34981); assay: qHTS assay to identify small molecule agonists of the thyrotropin-releasing hormone receptor (TRHR) signaling pathway (AID 1346891; calls by dose curve; also: series mostly up to about 58 µM)
Outline: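 Agonist-mode calcium mobilisation screen: TRHR-transfected HEK293 cells cultured overnight (18 h), dye-loaded for 2 h at 37 °C, exposed to compounds, and monitored by fluorescence for 3 min.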

[13] = target: Progesterone receptor (Homo sapiens) (UniProt P06401); assay: qHTS assay to identify small molecule agonists of the progesterone receptor (PR) signaling pathway (AID 1346784; calls by dose curve; also: nearly all actives have a fitted effect of over 30% in size)
Outline: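 Agonist mode, quantitative HTS format in a HEK 293T line expressing a UAS-controlled beta-lactamase reporter; 16 hr compound exposure at 37C in 2% charcoal-stripped FBS, then LiveBLAzer B/G FRET fluorescence.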

[14] = target: Progesterone receptor (Homo sapiens) (UniProt P06401); assay: qHTS assay to identify small molecule antagonists of the progesterone receptor (PR) signaling pathway (AID 1346795; active = well fitted inhibition curve with a large enough effect in the signal ratio in the repeat runs, not every such curve was filed as active; the % refers to the signal ratio; also: potency is read from the fitted curve at half-maximal effect)
Outline: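 HEK293T PR-UAS-bla reporter cells in charcoal-stripped serum (2%) received compound after a 6 hr settling period, followed by R5020 agonist at 1 nM final; 16 hr incubation preceded the FRET substrate step and fluorescence measurement.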

[15] = qHTS assay to identify small molecule antagonists of the progesterone receptor (PR) signaling pathway - cell viability counter screen (AID 1346798); also: series mostly up to about 92 µM; nearly all actives have a fitted effect of over 50% in size
Outline: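 Same-well multiplex: after 16 hr at 37C with compound and R5020 stimulation, HEK293T cells carrying a UAS-bla reporter received LiveBLAzer substrate (2 hr RT), then CellTiter-Glo (30 min RT) for luminescent viability.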

[16] = qHTS assay to identify small molecule agonists of the TGF-beta/Smad signaling pathway (AID 1346859; active = well fitted activation curve with a large enough effect in the signal ratio in the repeat runs, not every such curve was filed as active; the % refers to the signal ratio; also: series mostly up to about 77 µM)
Outline: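 Smad-responsive beta-lactamase reporter cells (HEK 293T) received compounds from DMSO stocks after overnight attachment, were incubated 5 hr, then treated 2 hr with FRET substrate before dual-emission fluorescence measurement (405 nm excitation).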

[17] = target: Estrogen receptor (Homo sapiens) (UniProt P03372); assay: qHTS assay to identify small molecule agonists of the estrogen receptor alpha (ER-alpha) signaling pathway in the presence of an antagonist (AID 1259383; calls by dose curve; also: nearly all actives have a fitted effect of over 15% in size; also: potency is read from the fitted curve at half-maximal effect; as to activation: top concentration of the series differs between compounds)
Outline: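 VM7Luc4E2 cells (endogenous full-length ER-alpha, 4×ERE-luciferase) were precultured 5 days in phenol red-free medium with 10% charcoal-stripped FBS, given 10.0nM ICI-182,780 (final), then treated with compounds at 15 concentrations for 22hr at 37C; luminescence read with ONE-Glo.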

[18] = target: Estrogen receptor beta (Homo sapiens) (UniProt Q92731); assay: qHTS assay to identify small molecule agonists of the estrogen receptor beta (ER-beta) signaling pathway (AID 1259377; active = well fitted activation curve with a large enough effect in the signal ratio in the repeat runs, not every such curve was filed as active; the % refers to the signal ratio)
Outline: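 A UAS-controlled beta-lactamase reporter in ER-beta-UAS-bla HEK293T cells reports receptor activation. Compounds act for 16 hr at 37C in 2% charcoal-stripped serum, and a FRET substrate is read by fluorescence after 2 hours.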

[19] = target: Estrogen receptor beta (Homo sapiens) (UniProt Q92731); assay: qHTS assay to identify small molecule antagonists of the estrogen receptor beta (ER-beta) signaling pathway (AID 1259378; active = well fitted inhibition curve with a large enough effect in the signal ratio in the repeat runs, not every such curve was filed as active; the % refers to the signal ratio)
Outline: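 ER-beta-UAS-bla HEK293T cells in 2% charcoal-stripped FBS medium treated with compound plus 1nM final 17-beta-estradiol for 16 hr at 37C. Beta-lactamase reporter read by FRET substrate fluorescence after 2 hours at room temperature.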

[20] = target: Androgen receptor (Homo sapiens) (UniProt P10275); assay: qHTS assay to identify small molecule agonists of the androgen receptor (AR) signaling pathway in the presence of an antagonist (AID 1259381; calls by dose curve; also: nearly all actives have a fitted effect of over 15% in size)
Outline: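 MDA-kb2 human breast carcinoma cells carrying an MMTV-luciferase reporter (AR- and GR-responsive) were treated with compounds at 15 concentrations plus 3.0uM final nilutamide for 16hr at 37C without CO2; luminescence was read after ONE-Glo addition.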

Measured: Potency

Sequence of Progesterone receptor (Homo sapiens) (P06401 whole entry, looked up): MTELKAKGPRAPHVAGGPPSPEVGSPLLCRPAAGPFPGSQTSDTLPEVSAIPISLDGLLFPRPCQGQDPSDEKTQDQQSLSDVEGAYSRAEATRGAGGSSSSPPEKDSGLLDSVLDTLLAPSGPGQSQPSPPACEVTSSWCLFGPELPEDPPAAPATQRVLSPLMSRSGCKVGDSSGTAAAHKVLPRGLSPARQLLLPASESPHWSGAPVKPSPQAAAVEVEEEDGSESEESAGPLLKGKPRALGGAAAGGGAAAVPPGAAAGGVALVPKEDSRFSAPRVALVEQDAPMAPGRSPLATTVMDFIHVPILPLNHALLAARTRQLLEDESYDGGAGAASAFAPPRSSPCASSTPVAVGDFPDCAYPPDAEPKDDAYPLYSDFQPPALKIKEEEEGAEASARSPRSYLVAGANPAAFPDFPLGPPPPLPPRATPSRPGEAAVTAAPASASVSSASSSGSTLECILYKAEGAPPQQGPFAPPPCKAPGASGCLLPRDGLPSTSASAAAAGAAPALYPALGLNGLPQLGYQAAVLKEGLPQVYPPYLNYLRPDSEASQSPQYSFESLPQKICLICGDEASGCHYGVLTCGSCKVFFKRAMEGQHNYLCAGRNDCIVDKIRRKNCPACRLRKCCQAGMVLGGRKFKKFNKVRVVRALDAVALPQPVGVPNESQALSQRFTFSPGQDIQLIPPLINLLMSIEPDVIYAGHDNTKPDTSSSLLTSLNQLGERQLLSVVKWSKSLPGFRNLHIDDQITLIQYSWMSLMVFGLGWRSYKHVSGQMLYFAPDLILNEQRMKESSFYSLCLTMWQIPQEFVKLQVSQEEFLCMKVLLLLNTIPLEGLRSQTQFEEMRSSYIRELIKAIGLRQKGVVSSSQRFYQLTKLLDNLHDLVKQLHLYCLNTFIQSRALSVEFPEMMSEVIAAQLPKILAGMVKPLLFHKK
Sequence of Thyrotropin receptor (Homo sapiens) (P16473 whole entry, looked up): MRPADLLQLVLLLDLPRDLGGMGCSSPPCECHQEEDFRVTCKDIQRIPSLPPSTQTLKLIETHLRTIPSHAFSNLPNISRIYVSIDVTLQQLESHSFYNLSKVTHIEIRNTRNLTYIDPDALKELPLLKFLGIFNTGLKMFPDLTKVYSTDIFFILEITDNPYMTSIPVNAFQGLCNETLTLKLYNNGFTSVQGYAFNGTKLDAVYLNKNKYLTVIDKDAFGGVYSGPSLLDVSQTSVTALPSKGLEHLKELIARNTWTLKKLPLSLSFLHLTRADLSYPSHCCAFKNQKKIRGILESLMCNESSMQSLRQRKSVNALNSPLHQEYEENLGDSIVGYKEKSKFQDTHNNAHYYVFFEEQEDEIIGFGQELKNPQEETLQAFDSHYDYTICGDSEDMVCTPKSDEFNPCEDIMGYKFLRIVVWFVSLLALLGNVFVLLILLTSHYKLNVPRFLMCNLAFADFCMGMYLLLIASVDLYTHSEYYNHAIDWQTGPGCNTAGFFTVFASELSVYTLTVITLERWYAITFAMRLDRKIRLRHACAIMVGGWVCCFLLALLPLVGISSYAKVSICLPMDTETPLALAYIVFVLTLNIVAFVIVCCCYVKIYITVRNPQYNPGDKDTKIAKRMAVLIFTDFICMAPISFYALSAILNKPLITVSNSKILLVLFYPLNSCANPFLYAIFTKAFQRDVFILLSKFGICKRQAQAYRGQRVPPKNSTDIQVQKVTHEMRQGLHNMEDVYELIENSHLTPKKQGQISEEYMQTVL
Sequence of Estrogen receptor (Homo sapiens) (P03372 whole entry, looked up): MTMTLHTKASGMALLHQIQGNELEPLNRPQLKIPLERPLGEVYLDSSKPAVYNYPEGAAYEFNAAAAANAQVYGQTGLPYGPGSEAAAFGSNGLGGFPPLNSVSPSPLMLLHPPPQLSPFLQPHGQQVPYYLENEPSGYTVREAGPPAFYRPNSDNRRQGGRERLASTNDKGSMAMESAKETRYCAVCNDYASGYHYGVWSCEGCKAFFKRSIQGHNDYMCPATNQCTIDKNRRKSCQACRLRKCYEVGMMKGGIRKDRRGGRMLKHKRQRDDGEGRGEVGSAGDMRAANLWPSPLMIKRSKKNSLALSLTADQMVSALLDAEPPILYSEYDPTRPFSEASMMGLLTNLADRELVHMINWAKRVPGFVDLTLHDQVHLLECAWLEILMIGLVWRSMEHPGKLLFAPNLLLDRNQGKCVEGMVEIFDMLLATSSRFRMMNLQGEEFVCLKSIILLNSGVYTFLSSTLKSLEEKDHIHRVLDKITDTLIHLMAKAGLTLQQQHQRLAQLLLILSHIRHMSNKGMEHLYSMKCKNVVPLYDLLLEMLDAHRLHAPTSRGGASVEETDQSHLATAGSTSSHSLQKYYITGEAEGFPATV
Sequence of Thyrotropin-releasing hormone receptor (Homo sapiens) (P34981 whole entry, looked up): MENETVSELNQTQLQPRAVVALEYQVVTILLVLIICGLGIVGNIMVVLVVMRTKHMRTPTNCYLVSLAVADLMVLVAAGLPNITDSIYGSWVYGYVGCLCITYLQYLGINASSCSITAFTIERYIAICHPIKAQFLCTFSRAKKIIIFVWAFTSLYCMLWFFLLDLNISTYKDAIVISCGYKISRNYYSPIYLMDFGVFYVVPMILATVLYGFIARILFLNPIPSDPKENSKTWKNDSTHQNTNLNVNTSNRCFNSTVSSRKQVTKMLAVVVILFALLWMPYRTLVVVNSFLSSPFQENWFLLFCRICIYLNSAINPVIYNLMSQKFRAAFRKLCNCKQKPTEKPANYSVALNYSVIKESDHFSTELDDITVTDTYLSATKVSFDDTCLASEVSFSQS
Sequence of Estrogen receptor beta (Homo sapiens) (Q92731 whole entry, looked up): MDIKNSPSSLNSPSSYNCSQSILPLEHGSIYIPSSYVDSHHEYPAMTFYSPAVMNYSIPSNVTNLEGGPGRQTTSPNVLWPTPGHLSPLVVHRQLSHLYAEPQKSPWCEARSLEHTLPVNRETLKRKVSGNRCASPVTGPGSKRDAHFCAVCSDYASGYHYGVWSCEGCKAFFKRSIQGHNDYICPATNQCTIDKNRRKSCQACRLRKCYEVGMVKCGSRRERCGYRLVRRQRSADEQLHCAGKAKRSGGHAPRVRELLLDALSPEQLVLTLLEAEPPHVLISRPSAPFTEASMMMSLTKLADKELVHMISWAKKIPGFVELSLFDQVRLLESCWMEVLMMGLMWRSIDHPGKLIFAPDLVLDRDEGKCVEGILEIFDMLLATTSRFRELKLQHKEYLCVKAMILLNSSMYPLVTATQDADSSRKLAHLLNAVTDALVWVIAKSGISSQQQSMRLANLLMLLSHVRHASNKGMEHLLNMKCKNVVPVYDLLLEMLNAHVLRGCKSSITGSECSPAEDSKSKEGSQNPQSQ
Sequence of Androgen receptor (Homo sapiens) (P10275 whole entry, looked up): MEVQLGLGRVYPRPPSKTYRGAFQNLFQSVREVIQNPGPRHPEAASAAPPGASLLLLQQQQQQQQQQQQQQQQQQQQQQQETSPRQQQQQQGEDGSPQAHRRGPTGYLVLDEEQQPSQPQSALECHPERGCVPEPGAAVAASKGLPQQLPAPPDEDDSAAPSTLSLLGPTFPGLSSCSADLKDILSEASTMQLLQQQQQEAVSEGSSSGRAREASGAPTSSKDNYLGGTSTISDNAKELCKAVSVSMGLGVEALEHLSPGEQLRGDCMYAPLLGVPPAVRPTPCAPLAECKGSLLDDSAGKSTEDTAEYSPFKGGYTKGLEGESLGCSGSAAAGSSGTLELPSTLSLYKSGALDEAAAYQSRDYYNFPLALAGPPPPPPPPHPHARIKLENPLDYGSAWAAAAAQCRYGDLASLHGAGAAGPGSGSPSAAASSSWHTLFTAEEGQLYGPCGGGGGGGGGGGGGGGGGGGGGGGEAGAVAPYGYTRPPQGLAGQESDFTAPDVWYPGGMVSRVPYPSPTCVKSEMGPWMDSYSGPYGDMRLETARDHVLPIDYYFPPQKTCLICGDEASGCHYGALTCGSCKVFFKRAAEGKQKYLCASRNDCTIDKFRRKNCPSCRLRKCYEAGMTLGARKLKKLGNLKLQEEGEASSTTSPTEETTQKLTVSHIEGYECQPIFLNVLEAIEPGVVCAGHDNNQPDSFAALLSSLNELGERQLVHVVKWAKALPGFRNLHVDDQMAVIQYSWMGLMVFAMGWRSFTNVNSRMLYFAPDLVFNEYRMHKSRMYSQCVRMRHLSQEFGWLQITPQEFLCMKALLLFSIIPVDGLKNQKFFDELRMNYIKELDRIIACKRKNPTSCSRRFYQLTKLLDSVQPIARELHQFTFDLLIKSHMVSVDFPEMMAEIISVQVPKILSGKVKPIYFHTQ

OCCOCCN1CCN(C(c2ccccc2)c2ccc(Cl)cc2)CC1 (stereo unspecified)
active: [3] 30.2 µM | [4] 26.9 µM | [8] 33.9 µM
inactive: [5] | [6] | [7] | [9] | [10] | [11] | [12]
53.8 µM (active) and inactive: [2]
7.59 µM (active) and inactive: [1]

COc1ccc(COC(C)=O)cc1
not listed: [6] | [11] | [12] | [17] | [18] | [19] | [20]
inactive: all other assays above

Nc1ccc2cc3ccccc3cc2c1
active: [17] 1.75 µM and 13.7 µM
inactive: [1] | [2] | [4] | [5] | [7] | [15] | [8] | [9] | [10]

CNC1(C)C2CCC(C2)C1(C)C (stereo unspecified)
not listed: [6] | [7] | [14] | [17] | [18] | [19] | [20]
inactive: all other assays above

COC(=O)[C@H]1[C@H]2C[C@@H]3c4[nH]c5cc(OC)ccc5c4CCN3C[C@H]2C[C@@H](OC(=O)c2cc(OC)c(OC)c(OC)c2)[C@@H]1OC
inactive: [2] | [5] | [7] | [13] | [15] | [8] | [9]
active: [1] 12.2 µM and 15.8 µM and 23.7 µM | [3] 8.62 µM and 9.96 µM and 11.9 µM

c1ccc2c(c1)CCCC2C1=NCCN1 (stereo unspecified)
not listed: [1] | [6] | [16] | [18] | [19] | [20]
inactive: all other assays above

CC[C@@H](N)CO
not listed: [1] | [18] | [19] | [20]
inactive: all other assays above

O
not listed: [1] | [6] | [17] | [18] | [19] | [20]
inactive: all other assays above

CC[C@H]1CN2CCc3cc(OC)c(OC)cc3[C@@H]2C[C@@H]1C[C@H]1NCCc2cc(OC)c(OC)cc21
inactive: [3] | [4] | [13] | [15] | [8] | [9] | [16]
active: [1] 8.7 nM and 2.7 nM | [2] 194 nM | [7] 38.7 µM | [14] 0.772 µM

CN(C)c1ccc2nc3ccc(=[N+](C)C)cc-3sc2c1
inactive: [17] | [13] | [15] | [8] | [9] | [11] | [12]
active: [1] 739 nM and 1.09 µM and 596 nM | [2] 3.3 µM and 6.86 µM and 4.22 µM | [3] 2.08 µM and 27.3 µM and 3.76 µM | [7] 33 µM and 27.3 µM and 15 µM

O=S(=O)(O)c1ccc2nc(-c3ccccc3)[nH]c2c1
active: [3] 23.2 µM | [4] 32.7 µM | [8] 32.7 µM and 8.41 µM
inactive: [1] | [2] | [5] | [7] | [13] | [16] | [11] | [12]

C#CC(C)(CC)OC(=O)c1ccccc1C(=O)O (stereo unspecified)
not listed: [1] | [6] | [10] | [11] | [12] | [15]
inactive: all other assays above

CCCCCCCCCCCC[N+](C)(C)C
active: [1] 384 nM and 24.3 nM and 6.86 µM | [2] 13.6 µM and 9.69 µM and 13.7 µM | [3] 60.9 µM | [4] 68.6 µM | [7] 54.5 µM
inactive: [5] | [6] | [13] | [9] | [10] | [11] | [12]

COc1ccc(CCN(C)CCCC(C#N)(c2ccc(OC)c(OC)c2)C(C)C)cc1OC (stereo unspecified)
active: [7] 30.6 µM
inactive: [3] | [4] | [15] | [8] | [10] | [11] | [12]

O=C(Nc1ccccc1SSc1ccccc1NC(=O)c1ccccc1)c1ccccc1
active: [1] 4.88 µM and 5.45 µM
not listed: [2] | [3] | [8] | [14] | [18] | [19] | [20]
inactive: all other assays above
